Measured values taken from PubChem BioAssay (NCATS).
Inconclusive results are not listed. Activity calls are given as the source filed them. Calls follow the shape of the full dose curve; tested in HEK293 reporter line.

Experiments:
[1] = qHTS for Inhibitors of the Functional Ribonucleoprotein Complex (vRNP) of Lassa (LASV) Arenavirus: LASV Primary Screen - GLuc reporter signal (AID 1347082); conditions: LASV minigenome vRNP, Gaussia luciferase reporter; series mostly up to 57.5 µM; also: nearly all actives have a fitted effect of over 60% in size
[2] = qHTS for Inhibitors of the Functional Ribonucleoprotein Complex (vRNP) of Lassa (LASV) Arenavirus: Viability assay - alamar blue signal for LASV Primary Screen (AID 1347083); conditions: cell viability, alamar blue fluorescence (LASV minigenome counter-screen); series mostly up to 57.5 µM; also: nearly all actives have a fitted effect of over 80% in size
[3] = qHTS for Inhibitors of the Functional Ribonucleoprotein Complex (vRNP) of Lymphocytic Choriomeningitis Arenaviruses (LCMV): Viability assay - alamar blue signal for LCMV Primary Screen (AID 1347085); conditions: alamar blue viability counter-screen, LCMV vRNP screen cells; series mostly up to 57.5 µM; also: nearly all actives have a fitted effect of over 80% in size
% is scaled to controls: 0 for no effect and ±100 for the full control effect.

C/C(=N/NC(=O)c1ccncc1)C(=O)O
inactive: Potency [1] | Potency [2] | Potency [3]

CCCCC(=O)O[C@]1(C(=O)CO)[C@@H](C)C[C@H]2[C@@H]3CCC4=CC(=O)C=C[C@]4(C)[C@@]3(F)[C@@H](O)C[C@@]21C
inactive: Potency [1] | Potency [2] | Potency [3]

CC(C)CCCC(C)N (stereo unspecified)
inactive: Potency [1] | Potency [2] | Potency [3]

O=C(COc1ccc(Cl)cc1)N1CCN(Cc2ccc3c(c2)OCO3)CC1
inactive: Potency [1] | Potency [2] | Potency [3]

COCC(=O)O[C@]1(CCN(C)CCCc2nc3ccccc3[nH]2)CCc2cc(F)ccc2[C@@H]1C(C)C
inactive: Potency [1] | Potency [2] | Potency [3]

COC(=O)C1=C(C)NC(C)=C(C(=O)OCCN2CCN(C(c3ccccc3)c3ccccc3)CC2)C1c1cccc([N+](=O)[O-])c1 (stereo unspecified)
inactive: Potency [1] | Potency [2] | Potency [3]

CC1(C)OC(=O)Nc2ccc(Br)cc21
inactive: Potency [1] | Potency [2] | Potency [3]

C=CCc1ccccc1OCC(O)CNC(C)C (stereo unspecified)
inactive: Potency [1] | Potency [2] | Potency [3]

CN(C)[C@@H]1C(=O)C(C(=O)NCN2CCCC2)=C(O)[C@@]2(O)C(=O)C3=C(O)c4c(O)cccc4[C@@](C)(O)C3C[C@@H]12 (stereo partly specified)
inactive: Potency [1] | Potency [2] | Potency [3]

NCCNc1cccc2ccccc12
inactive: Potency [1] | Potency [2] | Potency [3]

C[C@H]1C[C@H]2[C@@H]3CCC4=CC(=O)C=C[C@]4(C)[C@@]3(Cl)[C@@H](O)C[C@]2(C)[C@@]1(O)C(=O)CO
inactive: Potency [1] | Potency [2] | Potency [3]

CCCCCOc1ccccc1/C(=C\SC)n1ccnc1
inactive: Potency [1] | Potency [2] | Potency [3]

CCN(CC)CCCN(c1ccccc1)C1Cc2ccccc2C1
inactive: Potency [1] | Potency [2] | Potency [3]

CCCCNc1c(C(=O)OCC)c(C)nc2c1cnn2CC
inactive: Potency [1] | Potency [2] | Potency [3]

CCOC(=O)[C@@](C)(N)Cc1ccc(O)c(O)c1
inactive: Potency [1] | Potency [2] | Potency [3]

CCCCNc1ccc(C(=O)OCCN(C)C)cc1
inactive: Potency [1] | Potency [2] | Potency [3]

CN(C)CCN1C(=O)c2ccccc2N(C)c2ccccc21
inactive: Potency [1] | Potency [2] | Potency [3]

CN1CCC(=C2c3ccccc3CCc3sccc32)CC1
inactive: Potency [1] | Potency [2] | Potency [3]

CC1CCCCN1CCCOC(=O)c1ccc(OC2CCCCC2)cc1 (stereo unspecified)
inactive: Potency [1] | Potency [2] | Potency [3]

CC(=O)O[C@H]1C[C@@H]2CC[C@@H]3[C@H](CC[C@@]4(C)[C@H]3C[C@H]([N+]3(C)CCCCC3)[C@@H]4OC(C)=O)[C@@]2(C)C[C@@H]1N1CCCCC1
inactive: Potency [1] | Potency [2] | Potency [3]

CC(C)(C)C(=O)OCOC(=O)C1N2C(=O)CC2S(=O)(=O)C1(C)C (stereo unspecified)
inactive: Potency [1] | Potency [2] | Potency [3]

COc1ccc2c(c1OC)C(=O)O[C@@H]2[C@H]1c2c(cc3c(c2OC)OCO3)CCN1C
inactive: Potency [1] | Potency [2] | Potency [3]

O=C(O)Cc1ccc2c(c1)C(=O)c1ccccc1CO2
inactive: Potency [1] | Potency [2] | Potency [3]

NC(N)=NC(=O)c1nc(Cl)c(N)nc1N
inactive: Potency [1] | Potency [2] | Potency [3]

O=C(c1ccc(F)cc1)C1CCN(CCn2c(=S)[nH]c3ccccc3c2=O)CC1
inactive: Potency [1] | Potency [2] | Potency [3]

c1cnc(N2CCN(Cc3ccc4c(c3)OCO4)CC2)nc1
inactive: Potency [1] | Potency [2] | Potency [3]

O=S1(=O)c2cccc3cccc(c23)N1CCCN1CCN(c2ccc(F)cc2)CC1
inactive: Potency [1] | Potency [2] | Potency [3]

O=C(O)c1ccc(OCCN2CCCCC2)cc1
inactive: Potency [1] | Potency [2] | Potency [3]

NS(=O)(=O)c1cc2c(cc1Cl)CN(C1CCCCC1)C2=O
inactive: Potency [1] | Potency [2] | Potency [3]

CC(C)C[C@@H](N)C(=O)O
inactive: Potency [1] | Potency [2] | Potency [3]

COc1ccc2cc1Oc1ccc(cc1)C[C@H]1c3c(cc4c(c3Oc3cc5c(cc3OC)CCN(C)[C@@H]5C2)OCO4)CCN1C
inactive: Potency [1] | Potency [2] | Potency [3]

COc1cc(C(=S)N2CCOCC2)ccc1O
inactive: Potency [1] | Potency [2] | Potency [3]

C[C@@H]1CC[C@@]2(OC1)O[C@H]1C[C@H]3[C@@H]4CC[C@H]5C[C@@H](O)CC[C@]5(C)[C@H]4CC(=O)[C@]3(C)[C@H]1[C@@H]2C
inactive: activity change, negative = inhibition [1] -9.4% [at 5.82 µM] | activity change, negative = reduced viability [2] -7.37% [at 5.82 µM] | activity change, negative = lower viability [3] -0.186% [at 5.82 µM]

OCC(O)CN1CCN(c2ccccc2)CC1 (stereo unspecified)
inactive: Potency [1] | Potency [2] | Potency [3]

CCN(CC)CC(=O)OCC(=O)[C@@]1(O)CC[C@H]2[C@@H]3CCC4=CC(=O)CC[C@]4(C)[C@H]3[C@@H](O)C[C@@]21C
inactive: Potency [1] | Potency [2] | Potency [3]

NCCc1ccc(O)c(O)c1
inactive: Potency [1] | Potency [2] | Potency [3]

CCCOC(C(=O)OC1CCN(C)CC1)(c1ccccc1)c1ccccc1
inactive: Potency [1] | Potency [2] | Potency [3]

CNC1CCCN(c2c(F)cc3c(=O)c(C(=O)O)cn(C4CC4)c3c2OC)C1 (stereo unspecified)
inactive: Potency [1] | Potency [2] | Potency [3]

O=C(O)CP(=O)(O)O
inactive: Potency [1] | Potency [2] | Potency [3]

O=C(OCc1ccccc1)c1ccc(O)cc1
inactive: Potency [1] | Potency [2] | Potency [3]

OC(CCCN1CCCCC1)(c1ccccc1)c1ccccc1
inactive: Potency [1] | Potency [2] | Potency [3]

C#Cc1ccc(-c2ccccc2F)cc1
inactive: Potency [1] | Potency [2] | Potency [3]

CCC(CN)=C(c1ccccc1)c1ccccc1
inactive: Potency [1] | Potency [2] | Potency [3]

CCCCN(CCCC)CC(O)c1cc(Cl)cc2c1-c1ccc(Cl)cc1/C2=C/c1ccc(Cl)cc1 (stereo unspecified)
inactive: Potency [1] | Potency [2] | Potency [3]

CC(C)(C)c1ccc(C(=O)CCCN2CCC(OC(c3ccccc3)c3ccccc3)CC2)cc1
inactive: Potency [1] | Potency [2] | Potency [3]

Cc1cccc(N(C)C(=S)Oc2ccc3c(c2)CCC3)c1
inactive: Potency [1] | Potency [2] | Potency [3]

CCCN(CCC)C(=O)C(CCC(=O)OCCCN1CCN(CCOC(=O)Cc2c(C)n(C(=O)c3ccc(Cl)cc3)c3ccc(OC)cc23)CC1)NC(=O)c1ccccc1 (stereo unspecified)
inactive: Potency [1] | Potency [2] | Potency [3]

CO[C@]1(NC(=O)CSC(F)F)C(=O)N2C(C(=O)O)=C(CSc3nnnn3CCO)CO[C@H]21
inactive: Potency [1] | Potency [2] | Potency [3]

FC(F)(F)C(Cl)Br (stereo unspecified)
inactive: Potency [1] | Potency [2] | Potency [3]

CC(C)(C)c1nnc(NS(=O)(=O)c2ccc(N)cc2)s1
inactive: Potency [1] | Potency [2] | Potency [3]

Clc1ccc(C(Cn2ccnc2)OCc2c(Cl)cccc2Cl)c(Cl)c1 (stereo unspecified)
inactive: Potency [1] | Potency [2] | Potency [3]

CCN(CCCCOC(=O)c1ccc(OC)c(OC)c1)C(C)Cc1ccc(OC)cc1 (stereo unspecified)
inactive: Potency [1] | Potency [2] | Potency [3]

COc1ccc2c(c1)C(=O)N(CCc1ccc(S(=O)(=O)NC(=O)NC3CCCCC3)cc1)C(=O)C2(C)C
inactive: Potency [1] | Potency [2] | Potency [3]

NC[C@H]1O[C@H](O[C@H]2[C@H](O)[C@@H](O[C@H]3O[C@H](CO)[C@@H](O)[C@H](N)[C@H]3O)[C@H](N)C[C@@H]2N)[C@H](N)[C@@H](O)[C@@H]1O
inactive: Potency [1] | Potency [2] | Potency [3]

Cc1cccc(Nc2cc(Cl)nc(SCC(=O)O)n2)c1C
inactive: Potency [1] | Potency [2] | Potency [3]

c1ccc(CNCCNCc2ccccc2)cc1
inactive: Potency [1] | Potency [2] | Potency [3]

N[C@H](C(=O)O)[C@@H](O)c1ccc(O)c(O)c1
inactive: Potency [1] | Potency [2] | Potency [3]

C[C@H](N)C(=O)N[C@@H](C)C(=O)NC1[C@H]2CN(c3nc4c(cc3F)c(=O)c(C(=O)O)cn4-c3ccc(F)cc3F)C[C@@H]12 (stereo partly specified)
inactive: Potency [1] | Potency [2] | Potency [3]

C[N+](C)(C)CC[N+]1(C)Cc2c(Cl)c(Cl)c(Cl)c(Cl)c2C1
inactive: Potency [1] | Potency [2] | Potency [3]

Cc1ccc(C(C)OC(=O)C2(C)CCC(C(=O)O)C2(C)C)cc1 (stereo unspecified)
inactive: Potency [1] | Potency [2] | Potency [3]

COc1ccccc1N1CCN(CCCNc2cc(=O)n(C)c(=O)n2C)CC1
inactive: Potency [1] | Potency [2] | Potency [3]

Cc1[nH]c(=O)c(C#N)cc1-c1ccc2nccn2c1
inactive: Potency [1] | Potency [2] | Potency [3]

CC(C)[C@@H]1CC[C@@H](C)CC1=O
inactive: Potency [1] | Potency [2] | Potency [3]

CC(=O)Nc1ccc(OCCOCCOc2ccc(NC(C)=O)cc2)cc1
inactive: Potency [1] | Potency [2] | Potency [3]

CCN[C@@H]1C[C@H](N)[C@@H](OC2OC(CN)=CCC2N)[C@H](O)[C@H]1O[C@H]1OC[C@](C)(O)[C@H](NC)[C@H]1O (stereo partly specified)
inactive: activity change, negative = inhibition [1] -2.08% [at 0.757 µM] | activity change, negative = reduced viability [2] -5.5% [at 0.757 µM] | activity change, negative = lower viability [3] 0.253% [at 0.757 µM]

CC(C)(C)C(=O)C(Oc1ccc(Cl)cc1)n1ccnc1 (stereo unspecified)
inactive: Potency [1] | Potency [2] | Potency [3]

CN1CCOC(c2ccccc2)c2ccccc2C1 (stereo unspecified)
inactive: Potency [1] | Potency [2] | Potency [3]

CCOCCn1c(N2CCCN(C)CC2)nc2ccccc21
inactive: Potency [1] | Potency [2] | Potency [3]

NC(N)=N/N=C/c1c(Cl)cccc1Cl
inactive: Potency [1] | Potency [2] | Potency [3]

COc1ccc(-n2nc(CCC(=O)N(C)O)cc2-c2ccc(Cl)cc2)cc1
inactive: Potency [1] | Potency [2] | Potency [3]

COc1ccc2c(c1)c(CC(=O)O)c(C)n2C(=O)c1ccc(Cl)cc1
inactive: Potency [1] | Potency [2] | Potency [3]

CO/N=C(/C(=O)N[C@@H]1C(=O)N2C(C(=O)O)=C(Cn3nnc(C)n3)CS[C@H]12)c1csc(N)n1
inactive: Potency [1] | Potency [2] | Potency [3]

CO/N=C(\C(=O)O)c1csc(NC(=O)CCl)n1
inactive: Potency [1] | Potency [2] | Potency [3]

N[C@@H](Cc1c[nH]c2ccc(O)cc12)C(=O)O
inactive: Potency [1] | Potency [2] | Potency [3]

CC(C)c1cc2c(cc1S(=O)(=O)O)[C@@]1(C)CCC[C@@](C)(C(=O)O)[C@@H]1CC2
inactive: Potency [1] | Potency [2] | Potency [3]

NC(=O)CC[C@@H](N)C(=O)O
inactive: Potency [1] | Potency [2] | Potency [3]

CC(=O)Nc1ccn(C2COC(COC(=O)c3ccccc3)O2)c(=O)n1 (stereo unspecified)
inactive: Potency [1] | Potency [2] | Potency [3]
